Hit rate of the full screen: of about 50,000 compounds, about 800 (1.6%) showed an effect of 50% or more. What follows is part of a selection rich in strong results, with near analogues and random picks from the rest.

Chain of Bcl-2-like protein 10 (Homo sapiens) (Q9HD36 whole entry, looked up): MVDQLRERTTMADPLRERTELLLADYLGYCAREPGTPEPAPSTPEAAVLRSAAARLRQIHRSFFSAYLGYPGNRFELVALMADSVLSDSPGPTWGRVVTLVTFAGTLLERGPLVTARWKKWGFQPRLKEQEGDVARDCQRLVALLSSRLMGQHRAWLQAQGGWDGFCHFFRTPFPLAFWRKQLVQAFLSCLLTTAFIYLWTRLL

The experiment has as its target Bcl-2-like protein 10 (Homo sapiens) (UniProt Q9HD36). Description: Phenotype converters, Bcl-B/TR3 peptide binding displacement, primary biochemical FP (AID 1240).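 Further: 0% = Bcl-B with tracer peptide and DMSO and 100% = tracer peptide lacking Bcl-B.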 The conditions noted are these: GST-Bcl-B / FITC-TR3 peptide fluorescence polarization; stronger effect = higher value; compound at 3.75 mg/L. On the technique in general: Fluorescence polarisation rises when a labelled molecule tumbles more slowly, as on binding a larger partner.
On to `O=C(CCN1C(=O)c2ccccc2C1=O)NC1CCCC1`, for which the displacement was 8.5%. In the case of `COc1ccc(/C=C2\SC(N3CCCCCC3)=NC2=O)cc1OC`, the displacement was -1.9%. Then `CCOc1ccccc1NC1=CC(=O)CC(c2ccccc2)C1` (stereo unspecified), with -8.1%.

In the case of `O=S(=O)(NC(c1cccs1)C(Cl)(Cl)Cl)c1ccc(Cl)cc1` (stereo unspecified), the displacement is 7%. With `O=C1c2ccccc2-c2onc3c(N4CCN(c5ccccc5)CC4)ccc1c23`, the displacement is -8.2%. The same measure for `O=C1NC(=O)N(c2ccccc2)C(=O)/C1=C/c1ccc(N2CCCC2)cc1`: -30.2%; for `Cc1cc(NC(=O)CCN2C(=O)/C(=C\c3cccs3)SC2=S)no1`: 90.4%.

For `Cn1c(=O)c(N)c2c3c(c(Br)ccc31)C(=O)c1ccccc1-2`, the displacement came out at 159%. Then `COc1ccc(/C=C(/C#N)C(=O)Nc2cccc(Br)c2)c(OC)c1`, with -8.7%. The same measure for `C=CCN1C(=O)/C(=C/c2ccccc2OCc2ccccc2Cl)SC1=S`: 11.6%; for `CN(C)CCCNC(=O)c1ccc(N(C)S(=O)(=O)c2ccccc2)cc1`: -13.4%. Then `CCCC1=NN(c2ccc([N+](=O)[O-])cc2)C(=O)/C1=C\N(C)C`, with -5.5%; and `Cc1ccc(N(CC(=O)N(Cc2ccccc2)Cc2ccccc2)S(C)(=O)=O)cc1`, with -7.5%. As to `O=c1[nH]c(=S)[nH]c(O)c1C=Nc1ccc(Cl)c(Cl)c1`, the displacement is -7%. In the case of `O=S(=O)(NC(=S)c1ccccc1)c1ccc(I)cc1`, the displacement is 11.9%. Then `COc1cc(NC(=O)c2ccc(-c3ccc(Br)cc3)o2)ccc1NC(=O)c1ccco1`, with 158%; and `Cc1ccc(/C=N\N2CCN(c3ccccc3)CC2)cc1`, with -3.9%. On to `COc1ccc(/C=C2/N=C(c3ccc(C)cc3)OC2=O)cc1Br`, for which the displacement was 127%.

For `O=[N+]([O-])c1cccc(S(=O)(=O)NCc2ccccc2)c1`, the displacement was -3.3%. With `N#C/C(=C\c1ccccc1Cl)c1nc(-c2cccs2)cs1`, the displacement is -9.2%. In the case of `COc1ccc(-n2nc3cc(C)c(NC(=O)c4cc(Cl)ccc4OC)cc3n2)cc1`, the displacement was -5.3%. `O=C(Nc1ccccc1)C1C2C3CCC(C3)C12` (stereo unspecified): the displacement is 4%. The same measure for `COc1cc(OC)cc(C(=O)Nc2cccc(-c3nc4cc(C)cc(C)c4o3)c2C)c1`: 58.7%; for `CCOC(=O)C1=C(C)N=c2s/c(=C\c3ccco3)c(=O)n2C1c1ccccc1` (stereo unspecified): 16.5%; for `O=C1Nc2ccc(Br)c3cccc1c23`: 15.9%. The same measure for `Cc1ccc(-c2nc(-c3cc4cc([N+](=O)[O-])c(O)cc4oc3=O)cs2)cc1`: -4.8%; for `O=C1/C(=C/c2cccc(Br)c2)SC(=S)N1Cc1ccco1`: 3.6%; for `COc1ccc(C(=O)CN2CCN(CCN3C(=O)c4cccc5cccc(c45)C3=O)CC2)cc1`: 9.4%. With `CC(=O)n1cc(/C=C2\Sc3ccccc3C2=O)c(-c2ccccc2)n1`, the displacement was 145%.

For the compound `Cc1ccc(N2C(=O)NC(=O)/C(=C\c3ccc(-c4ccc([N+](=O)[O-])cc4Cl)o3)C2=O)cc1`, the displacement stood at 87.2%. Then `CCN(CC)S(=O)(=O)c1ccc(NC(=O)c2ccco2)cc1`, with -5.1%; and `Cc1cc(/C=N/N2C(=O)c3ccccc3C2=O)c(C)n1-c1ccccc1`, with 11.4%. The same measure for `O=C1NC(=O)N(c2ccccc2F)C(=O)/C1=C/c1ccc(I)o1`: 34.5%; for `O=C(NC(=S)Nc1ccc2c(c1)-c1ccccc1C2)c1ccccc1`: 51.9%. `COC(=O)c1[nH]cnc1C(=O)Nc1ccc(C)cc1C(=O)c1ccccc1`: the displacement was -1.6%. Then `C=CCn1c(O)c(/C=C2\C=Nc3ccccc32)c(=O)[nH]c1=S`, with -2.9%. `CCCCOc1ccc(C=O)cc1OCC`: the displacement is -7.3%. As to `COc1cccc(N2C(=O)C(=O)/C(=C(\O)c3ccccc3)C2c2ccc([N+](=O)[O-])cc2)c1` (stereo unspecified), the displacement was 4.1%.

As for `O=C(Nc1c(C(=O)N2CCOCC2)cnn1-c1ccccc1)c1cccs1`, the displacement was found to be 12.5%. The same measure for `O=c1oc2ccccc2cc1-c1nc2ccccc2s1`: -1%; for `CCOC(=O)C1=C(C)N=c2s/c(=C\c3ccc(O)c(OC)c3)c(=O)n2C1c1ccc(C)cc1` (stereo unspecified): 98.4%; for `CCOc1ccc2c(=O)c(-c3nc4ccccc4s3)coc2c1`: 7.8%. For the compound `O=C(Nc1ccc2nn(-c3ccc(Cl)cc3)nc2c1)c1ccccc1`, the displacement was -1.9%. The same measure for `Cc1[nH]c(=O)c(C(=O)/C=C/c2ccccc2Cl)c2c1CCCC2`: 11%; for `CC1=C/C(=N/OS(=O)(=O)c2ccccc2)C=CC1=O`: 28.6%. Turning to `O=C1NC(=O)N(c2ccccc2)C(=O)/C1=C\c1ccc(-c2ccc([N+](=O)[O-])cc2)o1`, the displacement worked out at 130%. Turning to `O=C(Cc1cccs1)NCC1CCCO1` (stereo unspecified), the displacement came out at 14.5%. The same measure for `Cc1ccccc1NC(=O)c1c(NC(=O)c2ccccc2Br)sc2c1CCCCC2`: 76.6%; for `COc1cc(OC)c(C=Nc2ccccc2C(=O)Nc2ccccc2)cc1Br`: -6%; for `COC(=O)c1sccc1NC(=O)c1cc(-c2ccccc2Cl)nc2ccccc12`: 22.7%.

For `COc1ccc(-c2cc(-c3ccc(Cl)cc3)c(C#N)c(N)n2)cc1`, the displacement came to 6.4%. Then `COC(=O)C1=C(C)N(c2ccc(C)c(C)c2)/C(=C/c2ccco2)C1=O`, with 8.8%. For `O=C(Nc1cccc([N+](=O)[O-])c1)c1ccc(-c2ccc(Cl)cc2)o1`, the displacement was 9%.

With `O=c1oc2cc(O)c([N+](=O)[O-])cc2cc1-c1csc(-c2ccc(Cl)cc2)n1`, the displacement was -11.3%. For `Cc1ccc(N(CC(=O)NCCc2ccccc2)S(C)(=O)=O)cc1Cl`, the displacement is 19.2%. With `Cc1ccccc1OCC(=O)Nc1ccccc1CO`, the displacement came to -7.8%.

Turning to `O=C1/C(=C/Nc2ccccc2NS(=O)(=O)c2ccc([N+](=O)[O-])cc2)CCc2ccccc21`, the displacement was 8.1%. With `COc1ccc(OCCOCCN2CCC(C)CC2)cc1`, the displacement is -9.4%. For `CCC(Oc1ccccc1)C(=O)NC(C)c1ccccc1` (stereo unspecified), the displacement is -18.9%. Then `CN(C)c1ccc(NS(=O)(=O)c2ccccc2[N+](=O)[O-])cc1`, with 9.8%; and `O=C(Nc1ccc(F)c(Cl)c1)c1cc([N+](=O)[O-])ccc1Cl`, with -10.3%. The same measure for `Cc1cc(Cl)ccc1NS(=O)(=O)c1cccc([N+](=O)[O-])c1`: -1.2%. Then `Cc1ccc(OCC(=O)N/N=C\c2ccc(-c3ccc(Cl)cc3)o2)cc1`, with 38.4%. With `CCOC(=O)C1=C(C)N=c2s/c(=C\c3ccccc3)c(=O)n2C1c1ccc(Cl)cc1` (stereo unspecified), the displacement is 3.8%. The same measure for `CCOc1ccc(/C=C2/SC(=S)NC2=O)c(OCC)c1`: 114%; for `Cc1ccc(OCCCN2CCN(C)CC2)c(C(C)(C)C)c1`: -8%.

Consider `COc1ccc(C2=C/C(=C\c3ccc4c(c3)OCO4)C(=O)O2)cc1`, for which the displacement came to 117%. Regarding `O=C1/C(=C\Nc2ccc3c(c2)OCO3)CCc2ccccc21`, the displacement was 48.1%. In the case of `Cc1cccc(N2C(=O)/C(=C/c3ccco3)SC2=S)c1C`, the displacement was 1.9%. The same measure for `CC(=O)Nc1cccc(NS(=O)(=O)c2ccccc2)c1`: 9.1%; for `CCN1C(=O)c2cccc3c(NC(=O)c4ccc(C(=O)c5ccccc5)cc4)ccc1c23`: 101%.

Take `COc1ccccc1NC(=O)c1ccc(Oc2ccc(C(=O)Nc3ccccc3OC)cc2)cc1`: the displacement came out at -1.8%.

Regarding `COc1cc(/C=C2/SC(=S)N(C)C2=O)ccc1OCCOc1ccc(Br)cc1`, the displacement was 2.3%. The same measure for `CCOCCOC(=O)c1ccc(NC(=O)COc2ccc(C)cc2C)cc1`: -9%. As to `CCCOc1ccc(Br)cc1/C=C(/C#N)c1nc2ccc(C)cc2[nH]1`, the displacement turned out to be 69.3%. Turning to `COC(=O)c1ccc(/C=c2\sc3nc(-c4ccc(C)cc4)nn3c2=O)cc1`, the displacement is 10.7%. For `CCCCNc1ccc2c3c(cc(=O)n2C)-c2ccccc2C(=O)c13`, the displacement was determined as 129%. The same measure for `CCN1C(=O)/C(=C\c2cccc(OCCOc3cccc(OC)c3)c2)SC1=S`: 3.4%; for `COc1ccc(/C=C2/SC(=O)N(c3ccccc3)C2=O)c(OC)c1`: 5.9%; for `Cc1cccc(-c2noc(-c3ccc(C)c([N+](=O)[O-])c3)n2)c1`: 76.1%.

Take `N=C(SC1CC(=O)N(c2ccccc2Cl)C1=O)N1N=C(c2cccs2)CC1c1ccc(Br)cc1` (stereo unspecified): the displacement is 1.4%. The same measure for `O=C(COc1ccc2ccccc2c1)Nc1cc([N+](=O)[O-])ccc1F`: 29.5%; for `COc1ccc(CCN=CC2=C(O)CC(c3ccccc3)CC2=O)cc1OC` (stereo unspecified): 1.2%. In the case of `O=C1/C(=C/c2ccc3c(c2)OCO3)SC(=S)N1c1ccc(F)cc1`, the displacement came to 11.8%.

With `CCOC(=O)C1=C(O)/C(=C/c2ccc([N+](=O)[O-])cc2)SC1=Nc1ccc(C)cc1`, the displacement is -3.1%. As to `Cc1cc(-c2ccc(C=C3C(=O)NC(=S)NC3=O)o2)c([N+](=O)[O-])cc1C`, the displacement was determined as 26.1%. Then `CSc1ccc(/C=N/NC(=O)c2cc(C)[nH]n2)cc1`, with 3.8%. For the compound `CCC1=NN2C(=N)/C(=C/c3ccc(-c4ccc([N+](=O)[O-])cc4C)o3)C(=O)N=C2S1`, the displacement is 14%. On to `O=C(O)c1ccc(-c2ccc(C=C3C(=O)c4ccccc4C3=O)o2)cc1Cl`, for which the displacement was 25.2%.

Turning to `COc1ccc(/C=C2/SC(=S)NC2=O)cc1OCc1ccc([N+](=O)[O-])cc1`, the displacement amounted to 76.9%. With `O=C(Nc1ccccc1)Nc1nnc(SCc2ccc(F)cc2)s1`, the displacement stood at 13.5%. Consider `CC(C)c1ccc(N2C(=O)NC(=O)/C(=C/c3ccc(O)c(O)c3)C2=O)cc1`, for which the displacement is -20.3%. The same measure for `CCOc1ccc(-c2csc(-c3cc4ccccc4oc3=O)n2)cc1`: -2.8%; for `Cc1ccc(CN2CCN(/N=C/c3ccc(C(=O)O)cc3)CC2)cc1`: 16.4%. As for `O=C(Nc1ccc2c(c1O)C(=O)c1ccccc1C2=O)c1ccccc1`, the displacement worked out at 12.7%. The same measure for `O=C1CC(c2ccccc2)CC(O)=C1C=Nc1ccc(F)cc1` (stereo unspecified): -1.2%; for `O=C1c2ccccc2-c2onc3ccc(Nc4cccc([N+](=O)[O-])c4)c1c23`: 24.2%. Turning to `CC(Sc1nnc(N)s1)c1ccccc1` (stereo unspecified), the displacement is 5.2%. The same measure for `CCOC(=O)C1=C(C)N=c2s/c(=C\c3ccc4c(c3)OCO4)c(=O)n2C1c1ccc2c(c1)OCO2` (stereo unspecified): 3.5%; for `Cc1ccsc1/C=C1\SC(=S)N(C(C)c2ccccc2)C1=O` (stereo unspecified): -6.6%; for `Cc1cc(C)c2nc(Nc3nc4ccccc4c(=O)[nH]3)nc(C)c2c1`: 9.2%.

Take `CCOc1ccccc1C(=O)Nc1ccc(N2CCOCC2)cc1`: the displacement was found to be 3.2%. The same measure for `O=C(CSc1ccccn1)Nc1ccc2c(c1)C(=O)c1ccccc1C2=O`: 54.6%; for `COc1ccc(/C=C2\NC(=S)N(c3ccccc3)C2=O)cc1OC`: 41.7%. The same measure for `O=C(O)CCN1C(=O)/C(=C/c2cn(-c3ccccc3)nc2-c2cccs2)SC1=S`: -14.1%. Then `Cc1ccc(C(=O)/C=C/c2ccc(-c3ccc(Cl)cc3)o2)cc1`, with 17.9%.
